According to the supplement of paper PMC11732987, “Enantioselective OTUD7B fragment discovery through chemoproteomics screening and high-throughput optimisation” (Communications Chemistry, 2025):

Tests used:
Assay in all cases: log2 ratio of Biotin-Ahx-Ub-VS probe labelling (fragment/DMSO); higher = less target engagement (more negative = stronger competition), active = hit call of the paper (q ≤ 0.05, log2 ratio ≤ -1)
Conditions in all cases: compound concentration: 200 uM; treatment time: 3 h
[1] = biological target: T1, USP19 (UniProt O94966)
T1 sequence (whole entry): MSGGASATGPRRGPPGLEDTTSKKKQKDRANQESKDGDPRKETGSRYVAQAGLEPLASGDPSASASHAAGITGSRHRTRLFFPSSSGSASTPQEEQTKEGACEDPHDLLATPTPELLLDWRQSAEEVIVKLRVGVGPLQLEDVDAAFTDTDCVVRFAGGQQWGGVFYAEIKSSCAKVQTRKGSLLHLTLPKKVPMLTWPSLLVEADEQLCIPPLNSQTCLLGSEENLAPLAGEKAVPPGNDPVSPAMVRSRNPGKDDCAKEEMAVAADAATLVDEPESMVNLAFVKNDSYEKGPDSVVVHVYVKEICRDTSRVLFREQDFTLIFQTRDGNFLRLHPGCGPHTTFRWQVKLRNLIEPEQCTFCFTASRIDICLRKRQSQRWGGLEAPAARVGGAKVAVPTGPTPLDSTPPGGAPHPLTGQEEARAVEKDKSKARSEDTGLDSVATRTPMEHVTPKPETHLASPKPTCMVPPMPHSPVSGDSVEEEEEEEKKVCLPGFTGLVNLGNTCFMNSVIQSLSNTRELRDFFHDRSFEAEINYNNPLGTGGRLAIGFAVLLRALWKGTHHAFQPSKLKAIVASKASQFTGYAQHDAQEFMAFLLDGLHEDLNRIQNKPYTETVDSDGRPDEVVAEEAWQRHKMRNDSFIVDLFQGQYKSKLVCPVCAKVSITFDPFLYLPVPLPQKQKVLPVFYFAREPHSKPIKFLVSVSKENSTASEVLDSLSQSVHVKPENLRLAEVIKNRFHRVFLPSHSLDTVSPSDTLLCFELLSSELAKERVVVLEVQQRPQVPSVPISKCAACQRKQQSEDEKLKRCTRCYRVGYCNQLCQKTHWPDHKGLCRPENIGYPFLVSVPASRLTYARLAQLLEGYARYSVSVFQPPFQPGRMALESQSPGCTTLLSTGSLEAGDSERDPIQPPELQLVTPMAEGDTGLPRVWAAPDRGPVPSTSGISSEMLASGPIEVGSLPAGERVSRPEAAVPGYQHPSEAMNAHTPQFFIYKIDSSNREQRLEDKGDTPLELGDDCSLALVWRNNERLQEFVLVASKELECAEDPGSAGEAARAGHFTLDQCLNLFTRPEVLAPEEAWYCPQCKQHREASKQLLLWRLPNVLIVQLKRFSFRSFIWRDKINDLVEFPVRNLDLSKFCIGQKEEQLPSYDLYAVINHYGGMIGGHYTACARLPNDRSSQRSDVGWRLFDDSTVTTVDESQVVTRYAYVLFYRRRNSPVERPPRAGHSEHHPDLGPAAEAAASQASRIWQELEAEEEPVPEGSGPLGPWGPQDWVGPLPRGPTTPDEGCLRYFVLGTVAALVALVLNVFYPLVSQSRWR
Outline: (§1)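 Each value is an average log2 ratio of fragment to vehicle, tested by unpaired t-test. The underlying Spectronaut label-free quantities were global-median-normalised, and only proteins with ≥2 unique peptides were included. Triplicate HEK293T lysate samples (495 µg) were exposed to fragment at 200 µM or vehicle for 3 h, then to Biotin-Ahx-Ub-VS at 0.5 µM final for 1 h, before NeutrAvidin enrichment of labelled DUBs, LysC and trypsin digestion, and diaPASEF LC-MS/MS.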

[2] = biological target: T2, USP22 (UniProt Q9UPT9)
T2 sequence (whole entry): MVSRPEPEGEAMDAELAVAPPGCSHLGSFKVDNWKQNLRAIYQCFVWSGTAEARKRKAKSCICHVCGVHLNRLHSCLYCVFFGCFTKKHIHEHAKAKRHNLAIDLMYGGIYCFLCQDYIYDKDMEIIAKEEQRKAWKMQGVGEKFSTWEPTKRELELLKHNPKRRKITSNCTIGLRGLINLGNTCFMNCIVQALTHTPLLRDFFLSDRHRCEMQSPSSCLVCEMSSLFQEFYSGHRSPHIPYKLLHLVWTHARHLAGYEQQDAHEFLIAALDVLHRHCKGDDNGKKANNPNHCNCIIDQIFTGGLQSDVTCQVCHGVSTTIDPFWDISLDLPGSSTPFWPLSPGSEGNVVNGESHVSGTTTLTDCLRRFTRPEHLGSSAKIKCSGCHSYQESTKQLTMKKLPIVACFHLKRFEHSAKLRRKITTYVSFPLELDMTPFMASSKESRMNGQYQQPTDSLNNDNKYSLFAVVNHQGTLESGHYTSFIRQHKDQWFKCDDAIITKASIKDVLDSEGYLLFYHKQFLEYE
Outline: as §1

[3] = biological target: USP24 (UniProt Q9UPU5)
Outline: as §1

[4] = biological target: T3, USP25 (UniProt Q9UHP3)
T3 sequence (whole entry): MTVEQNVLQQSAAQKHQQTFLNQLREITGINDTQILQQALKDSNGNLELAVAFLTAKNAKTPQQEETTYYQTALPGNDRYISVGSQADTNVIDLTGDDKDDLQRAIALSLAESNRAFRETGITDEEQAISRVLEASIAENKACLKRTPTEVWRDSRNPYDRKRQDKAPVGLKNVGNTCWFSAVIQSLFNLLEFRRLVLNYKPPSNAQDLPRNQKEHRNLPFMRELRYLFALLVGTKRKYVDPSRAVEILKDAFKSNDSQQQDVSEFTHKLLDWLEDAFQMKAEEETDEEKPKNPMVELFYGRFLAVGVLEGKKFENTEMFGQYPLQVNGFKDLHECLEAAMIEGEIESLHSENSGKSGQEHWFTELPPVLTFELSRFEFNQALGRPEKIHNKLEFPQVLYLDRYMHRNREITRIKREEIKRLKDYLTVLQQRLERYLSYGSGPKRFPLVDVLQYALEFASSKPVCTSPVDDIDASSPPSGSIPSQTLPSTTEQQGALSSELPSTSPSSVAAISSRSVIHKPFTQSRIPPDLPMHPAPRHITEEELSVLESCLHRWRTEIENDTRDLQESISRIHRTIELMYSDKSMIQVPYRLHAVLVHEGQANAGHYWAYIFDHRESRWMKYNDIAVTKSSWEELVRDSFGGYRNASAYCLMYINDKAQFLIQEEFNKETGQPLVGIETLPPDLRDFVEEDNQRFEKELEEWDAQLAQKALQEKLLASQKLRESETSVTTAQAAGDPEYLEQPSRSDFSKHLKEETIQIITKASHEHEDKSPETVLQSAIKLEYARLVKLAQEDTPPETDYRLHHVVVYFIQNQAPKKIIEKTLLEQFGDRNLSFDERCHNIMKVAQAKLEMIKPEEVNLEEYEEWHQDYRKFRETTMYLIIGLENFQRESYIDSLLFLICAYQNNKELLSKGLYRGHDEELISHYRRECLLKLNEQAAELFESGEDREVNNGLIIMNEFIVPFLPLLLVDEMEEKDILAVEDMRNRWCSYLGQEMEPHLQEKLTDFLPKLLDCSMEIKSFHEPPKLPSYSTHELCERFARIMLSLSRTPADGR
Outline: as §1

[5] = biological target: T4, USP28 (UniProt Q96RU2)
T4 sequence (whole entry): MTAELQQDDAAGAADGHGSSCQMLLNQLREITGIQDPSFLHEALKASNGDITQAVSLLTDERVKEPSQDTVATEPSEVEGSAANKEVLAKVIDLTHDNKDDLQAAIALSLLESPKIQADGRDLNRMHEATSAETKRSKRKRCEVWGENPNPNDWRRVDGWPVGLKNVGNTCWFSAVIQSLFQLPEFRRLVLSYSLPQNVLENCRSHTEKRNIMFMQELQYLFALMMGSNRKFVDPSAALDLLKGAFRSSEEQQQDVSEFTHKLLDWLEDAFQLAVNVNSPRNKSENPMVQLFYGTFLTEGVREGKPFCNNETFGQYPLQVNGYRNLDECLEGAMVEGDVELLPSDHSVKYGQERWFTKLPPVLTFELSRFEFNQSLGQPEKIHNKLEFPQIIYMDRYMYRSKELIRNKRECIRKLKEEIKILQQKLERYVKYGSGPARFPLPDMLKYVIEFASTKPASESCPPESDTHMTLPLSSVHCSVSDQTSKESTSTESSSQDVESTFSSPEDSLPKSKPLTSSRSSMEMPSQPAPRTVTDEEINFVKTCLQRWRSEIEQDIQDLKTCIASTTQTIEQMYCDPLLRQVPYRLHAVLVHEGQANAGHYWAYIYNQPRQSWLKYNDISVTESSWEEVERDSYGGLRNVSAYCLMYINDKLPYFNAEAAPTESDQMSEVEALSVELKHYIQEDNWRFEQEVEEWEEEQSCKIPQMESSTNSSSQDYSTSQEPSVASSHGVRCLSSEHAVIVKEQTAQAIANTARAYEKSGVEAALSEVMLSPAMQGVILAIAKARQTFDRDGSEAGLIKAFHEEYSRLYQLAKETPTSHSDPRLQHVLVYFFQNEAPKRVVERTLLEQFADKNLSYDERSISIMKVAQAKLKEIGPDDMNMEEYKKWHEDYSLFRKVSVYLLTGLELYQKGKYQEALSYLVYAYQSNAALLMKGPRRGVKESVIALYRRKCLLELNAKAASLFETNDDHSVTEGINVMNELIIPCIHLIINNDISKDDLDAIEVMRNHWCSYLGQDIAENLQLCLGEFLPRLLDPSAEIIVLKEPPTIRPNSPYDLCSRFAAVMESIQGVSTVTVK
Outline: as §1

Measured: log2 ratio of Biotin-Ahx-Ub-VS probe labelling

Sequence of USP24 (Q9UPU5 whole entry): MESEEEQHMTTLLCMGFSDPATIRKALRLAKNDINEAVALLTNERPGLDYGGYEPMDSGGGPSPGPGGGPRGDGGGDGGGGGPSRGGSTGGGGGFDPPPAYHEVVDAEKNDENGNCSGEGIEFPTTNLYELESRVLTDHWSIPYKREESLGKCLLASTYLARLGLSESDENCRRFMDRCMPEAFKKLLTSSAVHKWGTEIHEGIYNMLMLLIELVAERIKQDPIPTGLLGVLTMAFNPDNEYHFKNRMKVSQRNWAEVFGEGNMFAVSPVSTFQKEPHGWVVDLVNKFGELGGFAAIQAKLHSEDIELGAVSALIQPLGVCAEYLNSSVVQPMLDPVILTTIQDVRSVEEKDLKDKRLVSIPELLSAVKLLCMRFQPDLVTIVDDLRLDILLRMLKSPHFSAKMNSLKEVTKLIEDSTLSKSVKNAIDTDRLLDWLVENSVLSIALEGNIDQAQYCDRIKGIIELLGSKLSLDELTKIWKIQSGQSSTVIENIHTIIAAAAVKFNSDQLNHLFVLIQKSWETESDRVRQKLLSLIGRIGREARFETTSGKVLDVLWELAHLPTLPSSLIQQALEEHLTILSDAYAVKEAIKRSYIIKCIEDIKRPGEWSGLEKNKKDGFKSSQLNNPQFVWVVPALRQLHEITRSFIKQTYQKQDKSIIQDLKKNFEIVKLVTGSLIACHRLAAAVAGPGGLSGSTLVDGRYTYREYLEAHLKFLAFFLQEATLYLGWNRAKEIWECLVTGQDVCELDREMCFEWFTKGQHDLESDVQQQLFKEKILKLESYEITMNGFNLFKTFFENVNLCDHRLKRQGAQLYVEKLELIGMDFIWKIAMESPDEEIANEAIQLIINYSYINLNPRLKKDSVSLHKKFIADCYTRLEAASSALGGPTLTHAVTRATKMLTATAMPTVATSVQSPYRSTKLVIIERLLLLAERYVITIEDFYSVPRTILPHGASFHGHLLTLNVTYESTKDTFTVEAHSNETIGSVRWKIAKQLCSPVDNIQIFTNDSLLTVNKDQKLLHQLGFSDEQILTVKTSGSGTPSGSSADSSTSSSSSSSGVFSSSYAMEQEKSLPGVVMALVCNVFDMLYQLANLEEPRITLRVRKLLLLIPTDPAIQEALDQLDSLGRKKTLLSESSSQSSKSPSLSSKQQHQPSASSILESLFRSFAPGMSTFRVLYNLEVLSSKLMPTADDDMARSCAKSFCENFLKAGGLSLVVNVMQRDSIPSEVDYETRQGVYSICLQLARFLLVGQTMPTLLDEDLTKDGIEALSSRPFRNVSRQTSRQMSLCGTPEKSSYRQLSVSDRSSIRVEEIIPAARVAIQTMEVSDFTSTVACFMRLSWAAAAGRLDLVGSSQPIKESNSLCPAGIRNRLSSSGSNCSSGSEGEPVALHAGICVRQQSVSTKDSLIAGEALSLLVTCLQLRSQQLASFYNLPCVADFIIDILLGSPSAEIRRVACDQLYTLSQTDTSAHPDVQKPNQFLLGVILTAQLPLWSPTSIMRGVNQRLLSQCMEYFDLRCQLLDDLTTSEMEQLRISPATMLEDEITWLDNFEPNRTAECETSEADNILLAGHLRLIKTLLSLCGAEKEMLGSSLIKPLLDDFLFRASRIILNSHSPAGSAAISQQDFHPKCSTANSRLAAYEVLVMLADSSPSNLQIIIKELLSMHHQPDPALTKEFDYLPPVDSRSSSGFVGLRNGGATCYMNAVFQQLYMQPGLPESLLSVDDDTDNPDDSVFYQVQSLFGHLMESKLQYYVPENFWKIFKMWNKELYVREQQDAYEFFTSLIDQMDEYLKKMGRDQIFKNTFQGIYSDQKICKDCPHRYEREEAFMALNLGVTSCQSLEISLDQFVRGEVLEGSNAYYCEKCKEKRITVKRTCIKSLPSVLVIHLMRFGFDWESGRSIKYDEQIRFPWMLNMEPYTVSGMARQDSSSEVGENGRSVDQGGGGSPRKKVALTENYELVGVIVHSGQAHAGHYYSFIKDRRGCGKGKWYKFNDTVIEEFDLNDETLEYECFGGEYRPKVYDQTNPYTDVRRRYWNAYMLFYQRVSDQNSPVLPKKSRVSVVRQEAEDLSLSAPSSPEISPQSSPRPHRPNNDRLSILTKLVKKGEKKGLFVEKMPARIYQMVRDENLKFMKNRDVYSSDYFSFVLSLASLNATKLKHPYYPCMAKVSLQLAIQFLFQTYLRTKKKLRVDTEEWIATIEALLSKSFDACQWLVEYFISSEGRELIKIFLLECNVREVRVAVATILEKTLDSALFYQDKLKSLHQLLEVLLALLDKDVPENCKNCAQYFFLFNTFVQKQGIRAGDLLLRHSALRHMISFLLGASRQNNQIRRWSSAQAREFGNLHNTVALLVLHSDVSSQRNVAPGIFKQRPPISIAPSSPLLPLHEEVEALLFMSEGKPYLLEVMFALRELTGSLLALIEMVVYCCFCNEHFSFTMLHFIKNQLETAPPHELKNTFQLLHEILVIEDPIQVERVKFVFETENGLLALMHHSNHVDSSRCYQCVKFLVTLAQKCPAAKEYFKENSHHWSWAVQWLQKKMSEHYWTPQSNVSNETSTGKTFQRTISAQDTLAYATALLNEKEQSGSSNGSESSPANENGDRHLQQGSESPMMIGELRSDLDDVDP

COc1ccc(CN(C)C(=O)CCl)cc1
inactive: [1] -0.211 | [2] -0.227 | [3] -0.564 | [4] -0.245 | [5] -0.499
